Assay outcomes (PubChem BioAssay)
This is one part of a sample in which hits are shown more often than they occur.
ST2 IL33 inh – inhibitors of human ST2 (IL1RL1) binding to IL-33, primary screen, biochemical, AlphaLISA; Interleukin-1 receptor-like 1 (Homo sapiens), Q01638; AlphaLISA ST2-Fc/biotin-IL-33 interaction, 1 h; inhibition, % for hits at 17 µM; 2.3% of 78,000 active; AID 1259354, 2018; in the data active means inhibition above about 30%
Target sequence (Q01638 whole entry, looked up): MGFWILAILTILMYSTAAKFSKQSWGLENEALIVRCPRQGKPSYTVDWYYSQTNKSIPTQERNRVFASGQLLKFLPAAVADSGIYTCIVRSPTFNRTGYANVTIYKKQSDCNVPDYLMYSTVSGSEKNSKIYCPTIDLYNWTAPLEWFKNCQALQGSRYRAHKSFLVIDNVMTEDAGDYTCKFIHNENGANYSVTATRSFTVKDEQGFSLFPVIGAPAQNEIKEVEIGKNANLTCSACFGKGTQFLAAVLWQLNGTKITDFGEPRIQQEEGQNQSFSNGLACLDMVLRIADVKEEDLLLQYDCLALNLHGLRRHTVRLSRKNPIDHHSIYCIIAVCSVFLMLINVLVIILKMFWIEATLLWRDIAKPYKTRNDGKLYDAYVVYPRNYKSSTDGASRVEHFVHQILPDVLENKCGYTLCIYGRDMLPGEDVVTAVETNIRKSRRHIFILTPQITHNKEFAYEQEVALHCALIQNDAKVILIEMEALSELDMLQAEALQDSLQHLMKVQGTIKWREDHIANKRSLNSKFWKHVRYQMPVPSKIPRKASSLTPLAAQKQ
Of the large screens only hits and unclear results are named; the others gave an inactive call.

Cc1ccc(OCc2nnc(SCC(=O)Nc3nccs3)n2Cc2ccccc2)cc1C	none
OC[C@H]1O[C@@H](OCCc2ccccc2)[C@H](O)[C@@H](O)[C@@H]1O	none
Cc1cccn2c(=O)c(C=NCc3ccco3)c(Nc3ccc(Cl)cc3)nc12	ST2 IL33 inh 34%
N#Cc1nc(COc2ccccc2Cl)oc1N1CCC(C(N)=O)CC1	none
O=C(c1ccc(S(=O)(=O)N2CCCCC2)cc1)N1CCN=C1SCc1ccccc1Cl	none
Cc1ccc(-n2cnnc2)cc1NC(=O)CN(C)C	none
Cc1n[nH]c(C)c1Sc1ccccc1NC(=O)CCCn1cncn1	none
COc1ccc(N(CC(=O)Nc2ccc(C)cc2)S(=O)(=O)c2ccc(NC(C)=O)cc2)cc1	none
COc1cc(/C=C/CO)ccc1O[C@@H]1O[C@H](CO)[C@@H](O)[C@H](O)[C@H]1O	none
O=S(=O)(c1ccc(Cl)c(Cl)c1)N1CCCCC1	none
CCOc1ccc2c(=O)c(-c3ccccc3OC)coc2c1	none
COc1ccc(CN2CCCN(CC(=O)Nc3cc(OC)cc(OC)c3)S2(=O)=O)cc1	none
Cc1sc2nc3c(C(=O)NCc4ccccc4)cccn3c(=O)c2c1C	none
CNC(=O)c1ccc(CN2CCCC(Nc3ccc(F)cc3)C2)o1 (stereo not drawn)	ST2 IL33 inh 36.0%
CCOC(=O)C1(Cc2ccccc2Cl)CCN(C(=O)C#Cc2ccccc2)CC1	none
N#C/C(=C/c1ccc(Br)cc1)c1nc(-c2cccs2)cs1	ST2 IL33 inh 40%
CSc1cccc(CN(C(=O)c2cccn2C)C(C)C)c1	none
COc1cc(/C=C2/C=C(c3ccccc3)OC2=O)cc(OC)c1OC	ST2 IL33 inh 61%
CCOc1ccc(NC(=O)Cc2ccc(F)cc2)cc1	none
Nc1nc(N)nc(-c2ccc(Oc3ccccc3)cc2)n1	none
CC(C)c1ccc(C(=O)CSc2ncn[nH]2)cc1	ST2 IL33 inh 30%
N=C1S/C(=C\c2ccc(N3CCOCC3)cc2)C(=O)N1c1ccc(Br)cc1	ST2 IL33 inh 32%
COc1ccc(NC(=O)N2CCCCC2CCN2CCOCC2)c(C)c1 (stereo not drawn)	none
Cc1c(C(=O)Nc2ccccc2[N+](=O)[O-])csc1-c1ccccc1	ST2 IL33 inh 35%
CCn1c(=O)c(-c2ccc3ccccc3n2)cc2cc(Br)ccc21	ST2 IL33 inh 36.0%
CCc1nnc(NC(=O)CSc2ncn[nH]2)s1	none
O=C1c2cccc([N+](=O)[O-])c2C(=O)N1c1nc(-c2ccccc2)cs1	none
CNC(=O)C(C)N(C)Cc1cccc(C(=O)OC)c1 (stereo not drawn)	none
COc1ccc(S(=O)(=O)NC[C@H]2O[C@@H](CO)[C@@H](O)[C@H]2N2CCN(c3ccccc3OC)CC2)cc1	none
COCC(=O)N1CCC(Oc2ccc(C(=O)NC(c3ccco3)C(F)(F)F)cc2)CC1 (stereo not drawn)	none
CCSCCOC(=O)C1=C(C)NC(=O)NC1c1ccc(CC)cc1 (stereo not drawn)	none
CN(C)c1ccc(NC(=O)c2ccc(Cl)cc2)cc1	none
O=S(=O)(NC1CCCc2ccccc21)c1cccc2cccnc12 (stereo not drawn)	none
COc1ccc(C(=O)Nc2cccc(Cl)c2Cl)cc1OC	none
c1csc(C2=NN3C(C2)c2ccccc2OC32CCCC2)c1 (stereo not drawn)	none
CC[C@H]1CN(C(=O)c2ccccc2)CC[C@H]1CC(=O)NCc1ccc(OC)cc1	none
O=C(c1cccc(F)c1)N1CCN(c2ccc([N+](=O)[O-])c(NCc3ccccc3)c2)CC1	ST2 IL33 inh 36%
Cc1ccc(CN2CCSc3ccc(C(=O)NCCN4CCOCC4)cc32)cc1	none
COc1ccccc1Nc1nc(C2(C)CC(CC(C)C)C(=O)O2)cs1 (stereo not drawn)	none
O=C(O)c1cccc(NC(=O)c2ccc(-c3ccccc3)cc2)c1	none
CC(C)C(NS(=O)(=O)c1cccc2nsnc12)C(=O)NC1CCCC1 (stereo not drawn)	none
COc1cc(CN2CCC[C@H]2c2nc(-c3cncnc3N)no2)cc(OC)c1OC	none
COc1ccc(-c2nc(-c3cccc([N+](=O)[O-])c3)no2)cc1	none
Cc1ccccc1NCCNc1ccccc1C	ST2 IL33 inh 34%
O=C(CCCOc1ccccc1)N1CCN(c2ccc([N+](=O)[O-])cc2)CC1	none
CCOc1ccc(NC(=O)c2oc3ccccc3c2NC(=O)COc2ccccc2F)cc1	none
CC1=CC(=O)C=C(C)C1=NOC(=O)c1ccc([N+](=O)[O-])cc1[N+](=O)[O-]	none
CCc1ccc(C2C(C#N)=C(N)Oc3n[nH]c(-c4cc(OC)c(OC)c(OC)c4)c32)cc1 (stereo not drawn)	none
COC(=O)C1C(=O)C2=C(CC1C)NC(C)=C(C(=O)OCc1ccccc1)C2c1cccc(F)c1 (stereo not drawn)	none
Cc1ccc(NC(=O)c2ccco2)c(Br)c1	none
